Activity calls are given as the source filed them. Rule for the calls: active = hit-call score of the fitted dose curve at least 0.9, where 1 is the maximum; inactive = score below 0.9.

Read-out in the assay: adenosine kinase (ADK) gene, ADK (gene 132)
Kind of assay: LTEA_HepaRG_ADK: Life Technologies and Expression Analysis (LTEA) Assay for adenosine kinase (ADK) gene using HepaRG (AID 2283471). To be noted: mRNA level, 48 h; actives raise or lower the signal. On the procedure: LTEA_HepaRG is a cell based, multiplexed-readout assay that uses HepaRG, a human liver cell line, with measurements taken at 48 hours after chemical dosing on a 96-well plate.LTEA_HepaRG_ADK is one of 102 assay component(s) measured in the LTEA HepaRG cell culture assay. It is a marker of Steatosis.Data from the assay component LTEA_HepaRG_ADK was analyzed into 1 endpoint. This assay endpoint, LTEA_HepaRG_ADK, was analyzed with bidirectional fitting relative to DMSO as the negative control and baseline of activity. Using a type of inducible reporter, measures of mRNA induction for gain or loss-of-signal activity can be used to understand regulation of transcription factor activity. To generalize the intended target to other relatable targets, this assay endpoint is annotated to the kinase intended target family, where the subfamily is steatosis.
A total of 1060 chemcials from the ToxCast library were tested in eight-point concentration-response experiments. Cell culture and cytotoxicity assays were conducted at Thermo Fisher Scientific's Custom Services facility (Madison, WI). A single lot of human HepaRG cells (Thermo Fisher Scientific, Frederick, MD) was used for the cell culture experiments. 96-well format collagen type I coated plates of human HepaRG cells were prepared using established methods. Briefly, cryopreserved HepaRG cells were thawed, plated at a density of approximately 100,000 cells/well in HepaRG Thaw, Plate, and General Purpose media (HPRG770, Thermo Fisher Scientific), and incubated for 48 hours. 0.5% DMSO was selected as vehicle control to balance the requisite need of DMSO in HepaRG cultures to maintain differentiation (for example, baseline metabolism, proportions of hepatocytes vs. cholangiocytes), while enabling further hepatic receptor pathway activation (for example, PXR and CAR) in response to chemical exposure. 48 hours after plating, the culture medium was replaced with HepaRG Serum-Free Incudtion Media. Cells were exposed to each test chemical in duplicate and maintained in CO2 incubators for another 48 hours. Chemical plates were thawed to room temperature and 200x concentrations of treatment groups were prepared. 8-point conentration-reponse curves were made with the highest exposure at 100 uM, followed by half-log dilutions, all in 0.5% DMSO. Each test plate contained variouse controls, induction positive controls (1mM phenobarbital), cytotoxicity positive controls ([…] aflatoxin B1), vehicle controls (0.5% DMSO), and total lysis controls (0.5% DMSO). Cell morphology images were taken using an Essen IncuCyte FLR automated microscope, with six 96-well plates imaged in about 24 minutes. Images were captured and exported and JPEG files. Spent culture media was transfered to black-well plates for the LDH assay, and remaining media was sorted at -80 C for later use. Cells were treated with RLT buffer and frozen until shipped for gene expression analysis. Total RNA was isolated from the cell suspension in 75 uL of Buffer RLT (Qiagen, Germantown, MD 20874) by Quintiles/Expression Analysis (Durham, NC) using a custom isolation procedure. Total RNA from each plate well was transferred to a preamplification plate. Fluidigm's 96.96 Dynamic ArrayTM (Fluidigm, Amsterdam, the Netherlands) technology was used for gene expression analyses by quantitative reverse transcription polymerase chain reaction (qRT-PCR, performed by Quintiles/Expression Analysis, Durham, NC)89. Standard TaqManTM Assays (Applied Biosystems/ThermoFisher Scientific, Foster City, CA) were used to assess the expression of 93 genes selected based on their selectivity and sensitivity to important hepatic receptors known to be modulated by environmental chemicals; importance in human hepatocyte functionality; and hepatotoxicity. […]
As to `CCOc1ccc2[nH]cc(C(=O)NCc3ccccc3)c(=O)c2n1`, the result was inactive. As to `O=C(O)c1cccc(C(=O)O)c1`, the compound was called inactive. The same measure, in the same setting: the result for `OC[C@H]1O[C@@](CO)(O[C@H]2O[C@H](CO)[C@@H](O)[C@H](O)[C@H]2O)[C@@H](O)[C@@H]1O` reads “inactive”; that for `CCCCCOC(C)=O`, “inactive”; that for `CCCCCCOC(=O)CC(CC(=O)OCCCCCC)(OC(=O)CCC)C(=O)OCCCCCC`, “inactive”. As for `Cc1ccc(S(=O)(=O)NC(=O)NN2CCCCCC2)cc1`, the call was inactive. For `CCCCOC(=O)c1ccccc1`, the result was inactive.

Take `OCCOCCOCCO`: the compound was classed as inactive.

`CNC(C)=O`: the compound was classed as inactive. Same read-out and setting: the result for `CC(=O)c1ccccc1` reads “inactive”. Regarding `c1ccc(C(O[C@@H]2CCCN(CCc3ccc4c(c3)OCO4)C2)c2ccccc2)cc1`, the AC50 was 90.7 µM (active). The same measure, in the same setting: the result for `c1ccc2c(c1)-c1cccc3c1c-2cc1ccccc13` reads 12.3 µM (active). On to `O=C(O)[C@H](O)[C@@H](O)C(=O)O`, for which the result was inactive. The same measure, in the same setting: in the case of `CCCC(CCC)C(=O)O` it was “inactive”; in that of `c1ccc2cc3ccccc3cc2c1`, “inactive”. For `CCc1ccc(O)c(C(C)(C)C)c1`, the outcome was inactive. The same measure, in the same setting: the result for `CCOC(N)=O` reads “inactive”; that for `OCc1ccccc1`, “inactive”; that for `OCCNCCO`, “inactive”. Same read-out and setting: in the case of `O=C1CN(N=Cc2ccc([N+](=O)[O-])o2)C(=O)N1` it was “inactive”.

For the compound `O=S(=O)(O)c1ccc(N=Nc2c(O)ccc3cc(S(=O)(=O)O)ccc23)cc1`, the compound was called inactive. As to `CCn1nc(C)c2c1C(=O)NCC(c1ccc(O)cc1)=N2`, the result was inactive. As to `COc1cc2c(c(OC)c1OC)-c1ccc(OC)c(=O)cc1[C@@H](NC(C)=O)CC2`, the AC50 was 0.0644 µM (active). As for `OC[C@H]1O[C@@H]2O[C@H]3[C@H](O)[C@@H](O)[C@@H](O[C@H]4[C@H](O)[C@@H](O)[C@@H](O[C@H]5[C@H](O)[C@@H](O)[C@@H](O[C@H]6[C@H](O)[C@@H](O)[C@@H](O[C@H]7[C@H](O)[C@@H](O)[C@@H](O[C@H]1[C@H](O)[C@H]2O)O[C@@H]7CO)O[C@@H]6CO)O[C@@H]5CO)O[C@@H]4CO)O[C@@H]3CO`, the call was inactive. On to `COc1cc(C(C)C)c2c(c1)S(=O)(=O)N(COc1cc(=O)n3cccc(OCCN4CCCCC4)c3n1)C2=O`, for which the AC50 is 22 µM (active). In the case of `OC(Cn1cncn1)(Cn1cncn1)c1ccc(F)cc1F`, the compound was classed as inactive. Same read-out and setting: in the case of `O=C(O)c1ccc2c(c1)nc(C(=O)NC1CCN(C3CC3)CC1)n2Cc1cc(-c2ccc(Cl)s2)on1` it was “inactive”; in that of `CCCCCCCCCCCCCCCCOS(=O)(=O)O`, “inactive”; in that of `Cc1nc(-c2ccccn2)ncc1C(=O)Nn1cc(C)c2cc(F)ccc21`, “inactive”. On to `O=C(O)c1cccc(C[C@@H]2COc3ccc(OCc4nc5cc(F)ccc5s4)cc3[C@@H]2O)c1`, for which the result was inactive. Consider `CCCCCCCCCCCCCCO`, for which the outcome was inactive. For `CCCCN1C(=O)[C@@H]([C@H](O)C2CCCCC2)NC(=O)C12CCN(Cc1ccc(Oc3ccc(C(=O)O)cc3)cc1)CC2`, the AC50 is 1.01 µM (active). As for `CC(C)CC(C)O` (stereo not given), the result was inactive. The same measure, in the same setting: in the case of `Cn1cc[nH]c1=S` it was “inactive”; in that of `Cc1ncc([C@@H](CCCCCCc2ccc3c(n2)NCCC3)CC(=O)O)cn1`, “inactive”. On the same count and under the same terms, in the case of `NC(N)=O` it was “inactive”.

`CC(C)CCCCCCOC(=O)C1CCCCC1C(=O)OCCCCCCC(C)C` (stereo not given): the AC50 was 0.00316 µM (active).

Regarding `C=CN1CCCC1=O`, the compound was called inactive. Same read-out and setting: in the case of `O=S1(=O)CCCO1` it was “inactive”.

As to `CC(C)C(=O)Nc1ccc([N+](=O)[O-])c(C(F)(F)F)c1`, the call was inactive.

These data come from PubChem BioAssay (EPA / NIEHS).
